Values without a mark were called inactive. Active and inactive are the calls of the source.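 How the source made its calls: active means growth inhibition above 50% at the single 2 µM test dose, taken to imply half-maximal potency below 2 µM; inactive means the rest.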
Experiment: antimalarial activity against Dd2 strain (AID 2302);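 further: 0% = DMSO untreated growth and 100% = chloroquine plus artemisinin killed control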
Details: P. falciparum Dd2 in RBCs, LDH growth readout, 72 h; at 2 µM; stronger effect = higher value

Compound	growth inhibition
Cc1cc(F)ccc1N(c1nc(-c2cc(Cl)ccc2Cl)cs1)C1CCNC1 (centres undefined)	3%
CCc1nc2nc(C)cc(Nc3ccc(F)c(Cl)c3)n2n1	77% (active)
CN(C)CCNC(=O)c1cc2c(-c3ccc(Cl)cc3)nn(C)c2s1	81% (active)
CC(=O)c1sc(NC(=O)Nc2ccc(C)cc2C)nc1C	68% (active)
CCC(=O)NC(c1ccco1)c1cc(Cl)c2cccnc2c1O (centres undefined)	74% (active)
CCNc1cc(C)nc(Nc2ccc(NC(=O)c3ccccc3Br)cc2)n1	56% (active)
CCN(CCS(C)(=O)=O)Cc1ccc(-c2ccc3ncnc(Nc4ccc(OCc5cccc(F)c5)c(Cl)c4)c3c2)o1	63% (active)
Cc1cccc(C)c1N1CCN(C2CCC(NC(=O)/C=C/c3ccccc3)CC2)CC1 (centres undefined)	34%
COc1cc2c(cc1C(F)(F)F)N(C(=O)Nc1cc(Br)cc(-c3cccnc3)c1)CC2	34%
CCOc1cc(Br)c(C(C)NC(=O)c2ccccc2)cc1OCC (centres undefined)	10%
Cc1cnccc1/C=C/c1cccc(OCCCN2CCc3ccc(S(C)(=O)=O)cc3CC2)c1	72% (active)
Cn1nc(-c2cccc(CNC3CCc4ccccc43)c2)c2cnc(NC3CCCC3)nc21 (centres undefined)	23%
O=C(N[C@@H](Cc1ccccc1)C(=O)NC1CCCCCC1)c1ccc(O)c(-c2ccc(Cl)c(Cl)c2)c1	99% (active)
CC(=O)N1CCN(c2ccc(NC(=O)c3oc(-c4ccccc4)nc3C(F)(F)F)cn2)CC1	93% (active)
Cc1cc(F)ccc1[C@H]1C[C@H](N2CCOCC2)CCN1C(=O)N(C)[C@@H](C)c1cc(C(F)(F)F)cc(C(F)(F)F)c1	99% (active)
CCNC(=O)Nc1cccc(-c2ccc(-c3nc4c(C)cccc4[nH]3)s2)c1	20%
CC1(C)C[C@@H]2C[C@@](C)(CN2C(=O)c2cc(C(C)(C)C)nn2Cc2ccccc2)C1	77% (active)
Brc1ccsc1-c1nc(NCCC(c2ccccc2)c2ccccc2)no1	81% (active)
Cc1[nH]c(C)c(-c2ccc(OCCn3cnc(Cl)c3Cl)cc2)c(=O)c1Br	35%
COc1ccc2nc(C)cc(NN=Cc3ccc(Cl)cc3)c2c1	100% (active)

Compound	growth inhibition
CN1CCC(NCc2ccc(-c3cccc(S(=O)(=O)NCCc4ccccn4)c3)cc2)CC1	-8%
Cc1cccc(Cl)c1S(=O)(=O)Nc1cccc(CCN2CCC(N3CCCCC3)CC2)c1	18%
C=CCc1cc(C)ccc1OCCCON1C(N)=NC(N)=NC1(C)C	96% (active)
O=C(/C=C/c1ccsc1)N1CCC(CCN2CCC(c3c[nH]c4ccccc34)CC2)CC1	24%
NC(=NCc1ccc(Cl)c(Cl)c1)NC(=NCCCCCCN=C(NC(N)=NCc1ccc(Cl)c(Cl)c1)N1CCCCC1)N1CCCCC1	99% (active)
O=C(/C=C/c1ccc(Cl)cc1)NCCCCCN1CCCC(C(=O)Nc2ccc(Cl)c(Cl)c2)C1 (centres undefined)	3%
COc1cc(Nc2ccnc3cc(-c4ccncc4)ccc23)cc(OC)c1OC	39%
CCOc1cc(C(=O)NC2CCN(Cc3ccccc3)CC2)ccc1-c1nc2cc(Cl)c(Cl)cc2[nH]1	99% (active)
Cc1[nH]c(C)c(-c2ccc(Oc3cccc(Cl)c3)cc2)c(=O)c1Br	97% (active)
COc1cccc(Nc2c(C(N)=O)cnc3ccc(-c4ccc(S(C)=O)cc4)cc23)c1 (centres undefined)	100% (active)
COc1ccc(CN2CCCN(Cc3ccc(C(=O)Nc4ccc(Cl)cc4)cc3)CC2)cc1	3%
Nc1nc(N)c2c(ccc3c2ccn3CCCCO)n1	49%
CCNC(=O)N[C@@H]1CN[C@@H](C#Cc2cc3c(Nc4ccc(OCc5cccc(F)c5)c(Cl)c4)ncnc3s2)C1	27%
CS(=O)(=O)CCNCc1cc(-c2cc3ncnc(Nc4ccc(OCc5cccc(F)c5)c(Cl)c4)c3s2)cs1	48%
COc1ccccc1CCN1CCC(CN(C)Cc2ccc(O)c(Cl)c2)CC1	52% (active)
O=c1cc(NCCCNCc2cccc(SC(F)(F)F)c2)[nH]c2ccccc12	94% (active)
CCCCCCN=C(N)c1ccc(OCCCCCOc2ccc(C(N)=NCCCCCC)cc2)cc1	98% (active)
COc1ccc(NC(=O)c2ccc(-c3ccc(-c4cccnc4)cc3)c(C)c2)cc1OCCN(C)C	73% (active)
COc1ccc2nccc(NC(=O)N3CCC(NCc4cc5ccccc5[nH]4)CC3)c2n1	29%

From PubChem BioAssay
